This is an account of results in PubChem BioAssay (NCI).

What all share (assay): NCI-60 one-dose screen, 48 h (100 = growth as untreated, 0 = no growth, -100 = all killed)
Common to all, as to conditions: 10 µM unless noted

The subject of test [1] is T-47D breast.
Test [2] deals with MDA-MB-435 melanoma.
Test [3] has as its system SW-620 colon.
Test [4] has as its system MCF7 breast.
In test [5] the test system is HCT-116 colon.
Test [6] has as its system HCC-2998 colon.
Test [7] relates to KM12 colon.
Test [8] has as its system BT-549 breast.

SMILES strings stand for the structures. The panel holds about 83,000 compounds, 20% with a hit somewhere; the sample as a whole holds those more often.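 A percent growth of 40 corresponds to 60% growth inhibition; 0 means no net growth; -100 means all cells died. Active threshold: below 10.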 Values without a mark were called inactive. Active and inactive are the calls of the source.

For the compound `CC(C)(C)n1cc(-c2ccnc(NCCCNS(=O)(=O)c3ccc(C(F)(F)F)cc3)c2)c(-c2cccc(O)c2)n1`, the growth in test [1] is 31.3%; in test [2], 32.2%; in test [3], 0.471% (active); in test [4], 1.14% (active); in test [5], 16.1%; in test [6], -63% (active). Moreover, the growth in test [7] is -14.2% (active).

For `c1cc(C2=N[C@@H]3c4ccccc4C[C@@H]3O2)nc(C2=N[C@@H]3c4ccccc4C[C@@H]3O2)c1`, the growth in test [1] was 101%; in test [2], 104%; in test [3], 107%; in test [4], 88.1%; in test [5], 103%; in test [6], 104%. In addition, the growth in test [7] is 103%.

With `O=C(NCCCNc1nccc(-n2ccc3cccnc32)n1)c1c(F)cccc1F`, the growth in test [1] is 97.1%; in test [2], 105%; in test [3], 107%; in test [4], 88.4%; in test [5], 101%; in test [6], 104%. In addition, the growth in test [7] was 106%.

As for `COc1ccc(S(=O)(=O)n2ccc(-c3ccc4c(c3)CCC(C)(C)O4)n2)cc1OC`, the growth in test [1] was 43.7%; in test [2], 79.6%; in test [3], 79.9%; in test [4], 64.3%; in test [5], 61.5%; in test [6] it was 78.9%. Also, the growth in test [7] is 71.4%.

In the case of `OCc1ncc(-c2ccccc2)s1`, the growth in test [1] was 89.8%; in test [2] it was 108%; in test [3] it was 106%; in test [4], 102%; in test [5], 89.5%; in test [6], 79.6%. Besides, in test [7], the growth is 103%.

Consider `CCN(CC)CCOC(=O)C(c1ccccc1)(c1ccccc1)C(C)C`, for which the growth in test [1] is 86%; in test [2], 90.8%; in test [3], 97.3%; in test [5] it was 92.2%; in test [6] it was 96.9%; in test [7], 90.7%.

In the case of `COc1cc(/C=C/c2cc(/C=C/c3ccc(O)c(OC)c3)n(C(N)=O)n2)ccc1O`, the growth in test [1] is -7.56% (active); in test [2] it was -46% (active); in test [3] it was 0.998% (active); in test [4], -16.4% (active); in test [5], -39.2% (active); in test [6], 7.85% (active). Besides, the growth in test [7] was 3.47% (active).

`C=C1CCC2C3(C)COC(C)(C)OC3CCC2(C)C1C/C=C1/C(=O)OCC1Oc1ccccc1OC` (centres undefined): the growth in test [1] is 54.3%; in test [2], 68.6%; in test [3], 21.4%; in test [4] it was 30.2%; in test [5], 73.3%; in test [6], 122%. For the same compound, the growth in test [7] was 97.9%.

Take `CCN(CC)CCC(CNc1ccnc2cc(Cl)ccc12)c1ccc(Cl)cc1` (centres undefined): the growth in test [1] was -76% (active); in test [2] it was -72.2% (active); in test [3] it was -67.8% (active); in test [4], -70.7% (active); in test [5] it was -26.9% (active); in test [6], -64.8% (active). Further, the growth in test [7] is 17.9%.

Consider `COc1ccc(-c2cc(-c3ccccc3)nc(SCCCC(=O)NO)n2)cc1OC`, for which the growth is 2.62% (active) in test [1]; 9.02% (active) in test [2]; 12.5% in test [3]; 4.19% (active) in test [4]; 5.58% (active) in test [5]; 34.7% in test [6]. Further, the growth in test [7] is 13.1%.

Take `COc1ccc(C(=O)n2nc(/C=C/c3ccc(O)c(OC)c3)cc2/C=C/c2ccc(O)c(OC)c2)cc1`: the growth in test [1] was -4.93% (active); in test [2], -22.5% (active); in test [3] it was 4.16% (active); in test [4], -3.07% (active); in test [5] it was -0.661% (active); in test [6], 16.4%. The growth in test [7] is 6.33% (active).

With `Cn1cnc2c(N3CCN(C(=O)OCc4ccc5c(Cl)cc(Cl)c(O)c5n4)CC3)nc(Cl)nc21`, the growth in test [1] was 61%; in test [2] it was 67.5%; in test [3], 85.9%; in test [4], 73%; in test [5], 53.1%; in test [6] it was 94.1%. In addition, in test [7], the growth is 56.9%.

`CC12CCCC(CC(=O)c3[nH]c4ccccc4c31)C2` (centres undefined): the growth in test [1] is 24.1%; in test [2], -46.9% (active); in test [3], 22.2%; in test [4] it was 21.1%; in test [5], 22.7%; in test [6], 43.5%. Moreover, in test [7], the growth was 26.7%.

In the case of `O=S(=O)(NCCCNc1nccc(-n2ccc3cccnc32)n1)c1cccc(C(F)(F)F)c1`, the growth in test [1] is 99.6%; in test [2], 108%; in test [3], 108%; in test [4], 103%; in test [5], 105%; in test [6], 119%. The growth in test [7] was 98%.

Turning to `CC(C)(C)n1cc(-c2ccnc(NCCCNS(=O)(=O)c3ccc(Br)cc3)c2)c(-c2cccc(O)c2)n1`, the growth in test [1] is 29.9%; in test [2] it was 39%; in test [3] it was 7.75% (active); in test [4] it was 7.27% (active); in test [5], 22.6%; in test [6] it was -56.1% (active). Moreover, the growth in test [7] is 1.78% (active).

For `C=C1CCC2C(C)(CO)C(O)CCC2(C)C1CC(NCc1ccccc1)C1=CCOC1=O` (centres undefined), the growth was 97.7% in test [1]; 106% in test [2]; 97.3% in test [3]; 89.8% in test [4]; 99.8% in test [5]; 108% in test [6]. In test [7], the growth was 104%.

For `CC12CCC3C4(C)COC(c5ccccc5Cl)OC4CCC3(C)C1CC(C1=CCOC1=O)O2` (centres undefined), the growth in test [1] is 31.1%; in test [2], 54.2%; in test [3] it was 84.7%; in test [4], 46.6%; in test [5], 40.5%; in test [6], 77.4%. Besides, the growth in test [7] was 59.9%.

For `CCCCN(CCCC)C(=O)CC`, the growth was 124% in test [1]; 104% in test [2]; 110% in test [3]; 93.3% in test [4]; 102% in test [5]; 107% in test [6]. For the same compound, the growth in test [7] is 106%.

On to `CC(C)(C)n1cc(-c2ccnc(NCCCNS(=O)(=O)c3ccc(F)cc3)c2)c(-c2cccc(O)c2)n1`, for which the growth in test [1] is 31.2%; in test [2], 58.6%; in test [3], 8.4% (active); in test [4] it was 16.7%; in test [5], 32%; in test [6] it was 9.22% (active). Further, in test [7], the growth was 28.2%.

Turning to `Cc1ccc(C(=O)NCCCNc2nccc(-n3ccc4cccnc43)n2)cc1`, the growth in test [1] was 90.6%; in test [2], 104%; in test [3], 109%; in test [4], 103%; in test [5], 93.7%; in test [6], 109%. Moreover, in test [7], the growth was 103%.

For the compound `COc1ccc(S(=O)(=O)NCCCNc2nccc(-n3ccc4cccnc43)n2)cc1`, the growth is 78.2% in test [1]; 98.4% in test [2]; 113% in test [3]; 98.7% in test [4]; 105% in test [5]; 111% in test [6]. In addition, the growth in test [7] was 94.6%.

In the case of `Cc1ccc(Nc2nnc(-c3ccc(Cl)cc3)o2)c(C)c1`, the growth is 75.6% in test [1]; 6.82% (active) in test [2]; 56.5% in test [3]; 56.9% in test [4]; 83.9% in test [5]; 84.8% in test [6]. In test [7], the growth was 65.7%.

`C=C1CCC2C(C)(CO)C(O)CCC2(C)C1C/C=C1/C(=O)OCC1O/C=C/c1ccccc1` (centres undefined): the growth was 33.4% in test [1]; 75.8% in test [2]; 5.82% (active) in test [3]; 32.6% in test [4]; 58.5% in test [5]; 101% in test [6]. In addition, the growth in test [7] was 74.8%.

Turning to `Cc1ccc(S(=O)(=O)NCCCNc2cc(-c3cn(C(C)(C)C)nc3-c3cccc(O)c3)ccn2)cc1`, the growth in test [1] was 44.2%; in test [2], 63.1%; in test [3], 19.1%; in test [4], 45.7%; in test [5], 52.5%; in test [6], 50.3%. Moreover, in test [7], the growth was 39.8%.

Take `CC(C)(C)n1cc(-c2ccnc(NCCNS(=O)(=O)c3ccc(F)cc3)c2)c(-c2cccc(O)c2)n1`: the growth in test [1] is 23.7%; in test [2] it was 64.7%; in test [3], 11%; in test [4], 28.5%; in test [5], 37.3%; in test [6] it was 31.2%. For the same compound, the growth in test [7] is 36.1%.

On to `CC(C)(C)n1cc(-c2ccnc(NCCNS(=O)(=O)c3ccc(Cl)cc3)c2)c(-c2cccc(O)c2)n1`, for which the growth was 38% in test [1]; 71.2% in test [2]; 28% in test [3]; 28.2% in test [4]; 45.4% in test [5]; 36.7% in test [6]. Moreover, the growth in test [7] is 42.5%.

Regarding `COc1ccc(C2=CC(c3cc(OC)c(OC)c(OC)c3)NC(=O)N2)cc1OC` (centres undefined), the growth in test [8] was 8.72% (active); in test [2], 7.31% (active); in test [3] it was 17.3%; in test [4], 15%; in test [5], 13.4%; in test [6], 18.7%. In addition, the growth in test [7] is -26.8% (active).

`O=C(O)Cc1cccc(=O)c(O)c1C(=O)O`: the growth in test [8] was 102%; in test [3] it was 106%; in test [4], 100%; in test [5], 102%; in test [6], 106%; in test [7], 104%.

Regarding `O=[N+]([O-])c1cc(S(=O)(=O)Oc2ccccc2)ccc1Cl`, the growth is 30.2% in test [8]; 19.1% in test [2]; 23.5% in test [3]; -64.3% (active) in test [4]; -54.8% (active) in test [5]; -77.9% (active) in test [6]. Besides, in test [7], the growth was -71.8% (active).

Take `CCC1=CCC[C@@]2(C)CCC[C@@]3(C)CCCC(C)(C)[C@]1([O-])[O+]32`: the growth in test [8] is 101%; in test [2], 103%; in test [3], 101%; in test [4], 98.8%; in test [5], 102%; in test [6] it was 104%. Moreover, the growth in test [7] was 110%.

With `N=c1ccc2nc3ccc(N)cc3sc-2c1`, the growth is 5.98% (active) in test [1]; -56.6% (active) in test [2]; 14.6% in test [4]; 1.01% (active) in test [5]; 53.2% in test [6]; 18.1% in test [7].

As to `CC[N+](CC)=c1cc2oc3cc(N(C)C)ccc3nc-2cc1C`, the growth in test [8] was 60.2%; in test [3], 15.9%; in test [5], 7.17% (active); in test [6], 32.3%; in test [7], 33.3%.
